High-throughput results from PubChem.
RPL19A TOR yeast: yeast TOR pathway RPL19A-GFP modulation. S. cerevisiae RPL19A-GFP strain, flow cytometry, 3 h; stronger effect = lower value. percent response vs DMSO, % at 10 µM. 0.3% of 330,000 active. AID 2025;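 active means percent response vs DMSO below 50%; inconclusive means fewer than 70 events counted for the yeast strain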;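 further: median channel GFP fluorescence of the barcoded RPL19A-GFP strain; ratio of sample median GFP to plate DMSO average so 100% = DMSO; lower means less RPL19A-GFP as with rapamycin TOR inhibition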
AGP1 TOR yeast: modulators of TOR pathway AGP1-GFP in S. cerevisiae; S. cerevisiae AGP1-GFP multiplex flow cytometry, 3 h; GFP as percent of DMSO wells; GFP response vs DMSO, % at 10 µM; 0.02% of 320,000 active; AID 2066;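 active means GFP response relative to DMSO above a set limit, near screen average plus 3 SD, cut at about 150% in these data; inconclusive means fewer than 70 cells counted for the yeast strain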;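 further: median GFP channel fluorescence of the gated AGP1 strain per well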
LAP4 TOR yeast: modulators of TOR pathway LAP4-GFP in S. cerevisiae | S. cerevisiae LAP4-GFP multiplex, flow cytometry GFP, 3 h; median GFP as percent of DMSO wells | GFP response vs DMSO, % at 10 µM | 0.34% of 320,000 active;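 active means GFP response vs DMSO above a set limit, about the screen mean plus 3 SD, cut at about 150% in these data; inconclusive means under 70 cell events counted for the yeast strain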
CIT2-GFP yeast: yeast TOR pathway CIT2-GFP modulation; GFP response vs DMSO, % at 10 µM; S. cerevisiae CIT2-GFP strain, flow cytometry, 3 h; 100 means same as DMSO wells; 0.065% of 320,000 active;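 active means GFP response relative to DMSO above a set limit, near the screen mean plus 3 SD, cut at about 150% in these data; inconclusive means Fewer than 70 cells measured for a yeast strain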;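 further: ratio of well median GFP fluorescence to mean of DMSO wells on the plate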
MEP2-GFP yeast: alters MEP2-GFP fluorescence in TOR pathway yeast screen; GFP response vs DMSO, % at 10 µM; 0.51% of 330,000 active; S. cerevisiae MEP2-GFP strain, flow cytometry GFP, 3 h; 100% = DMSO control level;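 active means GFP response versus DMSO above a set limit, roughly screen mean plus 3 SD, cut at about 180% in these data; inconclusive means fewer than 70 cells counted for a yeast strain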;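 further: median GFP fluorescence of the barcode-gated MEP2-GFP cells per well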
An asterisk follows results filed as active; [ ] = dose if it differs, or a comment. An excerpt weighted towards active compounds, which were near 0.89% of everything screened.

Results for CCOc1ccc(S(=O)(=O)NCC2CCCO2)c2ccccc12 (stereo unspecified) ?
RPL19A TOR yeast: 47*[may fluoresce violet]; AGP1 TOR yeast: 16; LAP4 TOR yeast: 77; CIT2-GFP yeast: inconclusive; MEP2-GFP yeast: 107

How did CC1(C)C2CCC(C2)C1(C)NC(=O)CN1CCOCC1 (stereo unspecified) do in these assays?
RPL19A TOR yeast: 42*[may fluoresce violet]; AGP1 TOR yeast: inconclusive; LAP4 TOR yeast: 92; CIT2-GFP yeast: inconclusive; MEP2-GFP yeast: 308*[may fluoresce violet]

How did C#CCOCCOCCOCCNc1nc(N2CCN(C(=O)CCCCCCCCCCNC(=O)[C@@H](CCSC)n3cc(CCO)nn3)CC2)nc(N2CCN(C(=O)CCCCCCCCCCNC(=O)[C@H](CO)n3cc(CCCCCN)nn3)CC2)n1 do in these assays?
RPL19A TOR yeast: 95; AGP1 TOR yeast: 101; LAP4 TOR yeast: 97; CIT2-GFP yeast: 92; MEP2-GFP yeast: 102

Results for CCOC(=O)C1=C(C)N=C2SC(C(=O)OC)=CC(=O)N2C1c1ccc(F)cc1 (stereo unspecified) ?
RPL19A TOR yeast: 92; AGP1 TOR yeast: 77; LAP4 TOR yeast: 190*; CIT2-GFP yeast: 62; MEP2-GFP yeast: 85

What do the screens show for `CN1CCN(C(=O)CC2C(=O)NCCN2Cc2ccc(-c3ccccc3)cc2)CC1` (stereo unspecified)?
RPL19A TOR yeast: 81; AGP1 TOR yeast: 110; LAP4 TOR yeast: 163*; CIT2-GFP yeast: 109; MEP2-GFP yeast: 259*

How did CN1CCN(CCCCOc2ccccc2C=O)CC1 do in these assays?
RPL19A TOR yeast: 103; AGP1 TOR yeast: 93; LAP4 TOR yeast: 163*; CIT2-GFP yeast: 80; MEP2-GFP yeast: 104

How did Cc1ccc(N(C(=O)CCCC(=O)Nc2ccccn2)C(C(=O)NC2CCCC2)c2ccc(O)cc2)cc1C (stereo unspecified) do in these assays?
RPL19A TOR yeast: 87; AGP1 TOR yeast: 110; LAP4 TOR yeast: 139; CIT2-GFP yeast: 102; MEP2-GFP yeast: 238*

Results for Cc1ccc(N(C(=O)CNC(=O)c2ccco2)C(C(=O)NC2CCCCC2)c2cccnc2)cc1C (stereo unspecified) ?
RPL19A TOR yeast: 99; AGP1 TOR yeast: 100; LAP4 TOR yeast: 93; CIT2-GFP yeast: 95; MEP2-GFP yeast: 87

What do the screens show for `COc1cc(OC)cc(C(=O)NCC(=O)OCC(=O)C(C)(C)C)c1`?
RPL19A TOR yeast: 73; AGP1 TOR yeast: 17; LAP4 TOR yeast: 78; CIT2-GFP yeast: inconclusive; MEP2-GFP yeast: 484*[may fluoresce violet]

Results for CC(C)c1cc(-c2cc(-c3ccc(Cl)cc3)on2)nc(NCC2CC2)n1 ?
RPL19A TOR yeast: 96; AGP1 TOR yeast: 86; LAP4 TOR yeast: 126; CIT2-GFP yeast: 93; MEP2-GFP yeast: 99

How did C=CCOc1ccc(/C=C2\N=C(C)OC2=O)cc1OC do in these assays?
RPL19A TOR yeast: 105; AGP1 TOR yeast: 89; LAP4 TOR yeast: 182*; CIT2-GFP yeast: 90; MEP2-GFP yeast: 93

Results for CC(=O)Nc1ccc(S(=O)(=O)Nc2nc(C)nc3sc(C)c(C)c23)cc1 ?
RPL19A TOR yeast: 92; AGP1 TOR yeast: 97; LAP4 TOR yeast: 94; CIT2-GFP yeast: 87; MEP2-GFP yeast: 93

How did CCCCOc1ccc(C(=O)NC(=S)Nc2ccc(CN3CCOCC3)cc2)cc1 do in these assays?
RPL19A TOR yeast: 99; AGP1 TOR yeast: 107; LAP4 TOR yeast: 111; CIT2-GFP yeast: 97; MEP2-GFP yeast: 112

What do the screens show for `Cn1c(CBr)c(C(=O)c2ccc([N+](=O)[O-])cc2)c(=O)n(C)c1=O`?
RPL19A TOR yeast: 55; AGP1 TOR yeast: inconclusive; LAP4 TOR yeast: 113; CIT2-GFP yeast: inconclusive; MEP2-GFP yeast: 444*[may fluoresce violet]

How did Cc1cc(=O)oc2c3c(cc(OCC(=O)Nc4ccc(CCO)cc4)c12)OC(C)(C)CC3 do in these assays?
RPL19A TOR yeast: 41*[may fluoresce violet]; AGP1 TOR yeast: inconclusive; LAP4 TOR yeast: 90; CIT2-GFP yeast: inconclusive; MEP2-GFP yeast: 209*[may fluoresce violet]

How did CCOc1ccc(S(=O)(=O)NCC2CCCO2)c2cccnc12 (stereo unspecified) do in these assays?
RPL19A TOR yeast: 99; AGP1 TOR yeast: 98; LAP4 TOR yeast: 96; CIT2-GFP yeast: 96; MEP2-GFP yeast: 95

Results for CNc1nc(-c2ccccc2)cc(C(F)(F)F)c1C#N ?
RPL19A TOR yeast: 75; AGP1 TOR yeast: 23; LAP4 TOR yeast: 91; CIT2-GFP yeast: 103; MEP2-GFP yeast: 220*

What do the screens show for `Cc1cc(C)cc(NC(=O)COC(=O)COc2cccc3c2OC(C)(C)C3)c1`?
RPL19A TOR yeast: 101; AGP1 TOR yeast: 115; LAP4 TOR yeast: 114; CIT2-GFP yeast: 102; MEP2-GFP yeast: 105
